Measured values taken from PubChem BioAssay AID1159580 (chemical genetic matrix, 2015).
Values joined by “and” are separate entries in the source; they are usually repeats but may differ in a detail not shown here. Identical values can stand only once. Among all 5,500 compounds or so, about 2,000 (36%) were called active. Not shown: some 18% with an inconclusive outcome. Cut-off read from the data, not from the text of the source: active = normalized growth mostly below about 0.91 (no sharp cut-off); inconclusive = no clear call, values can overlap the other calls; inactive = mostly above about 0.92. The list shows a part of the results.

Assay: chemical genetic growth profiling, strain panel (AID 1159580);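 note: tested at 20 µM; growth read once vehicle control cultures reached saturation at 30 °C; 1 = growth at the plate median or of vehicle wells; lower values mean less growth of the strain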
Details: S. cerevisiae deletion strains, growth OD

Measured: normalized growth

O=C(NCO)c1cccnc1
inactive: locus YAL013W, strain DEP1, stronger effect = lower value 0.99 | locus YAL021C, strain ccr4, stronger effect = lower value 1.02 | locus YAL026C, strain drs2, stronger effect = lower value 1.01 | locus YAL030W, strain snc1, stronger effect = lower value 1.01 | locus YBL061C, strain skt5, stronger effect = lower value 1.01 | locus YBR009C, strain hhf1, stronger effect = lower value 0.998 | locus YBR021W, strain FUR4, stronger effect = lower value 1.04 | locus YBR023C, strain chs3, stronger effect = lower value 1 | locus YBR171W, strain sec66, stronger effect = lower value 1.03 | locus YBR229C, strain ROT2, stronger effect = lower value 0.997 | locus YBR231C, strain swc5, stronger effect = lower value 1 | locus YBR279W, strain paf1, stronger effect = lower value 1.01 | locus YCL011C, strain gbp2, stronger effect = lower value 1.01 | locus YCL016C, strain dcc1, stronger effect = lower value 1.01 | locus YCL029C, strain bik1, stronger effect = lower value 0.971 | locus YCL061C, strain MRC1, stronger effect = lower value 0.999 | locus YCL069W, strain vba3, stronger effect = lower value 1 | locus YCR088W, strain abp1, stronger effect = lower value 1 | locus YDL005C, strain med2, stronger effect = lower value 1 | locus YDL035C, strain GPR1, stronger effect = lower value 0.985 | locus YDL040C, strain nat1, stronger effect = lower value 1.01 | locus YDL074C, strain BRE1, stronger effect = lower value 1 | locus YDL101C, strain DUN1, stronger effect = lower value 0.99 | locus YDL134C, strain PPH21, stronger effect = lower value 0.988 | locus YDL185W, strain tfp1, stronger effect = lower value 1.01 | locus YDL192W, strain arf1, stronger effect = lower value 0.987 | locus YDR001C, strain nth1, stronger effect = lower value 1 | locus YDR069C, strain doa4, stronger effect = lower value 0.999 | locus YDR101C, strain arx1, stronger effect = lower value 0.991 | locus YDR137W, strain rgp1, stronger effect = lower value 1.02 | locus YDR150W, strain NUM1, stronger effect = lower value 0.98 | locus YDR159W, strain sac3, stronger effect = lower value 1 | locus YDR162C, strain NBP2, stronger effect = lower value 1 | locus YDR195W, strain ref2 0.993 | locus YDR297W, strain sur2, stronger effect = lower value 1.01 | locus YDR318W, strain mcm21, stronger effect = lower value 0.978 | locus YDR334W, strain swr1, stronger effect = lower value 1.01 | locus YDR335W, strain msn5, stronger effect = lower value 1.01 | locus YDR388W, stronger effect = lower value 0.989 | locus YDR392W, strain spt3, stronger effect = lower value 0.893 | locus YDR502C, strain sam2, stronger effect = lower value 0.996 | locus YEL003W, strain gim4, stronger effect = lower value 1.01 | locus YEL037C, strain rad23, stronger effect = lower value 1.02 | locus YEL061C, strain CIN8 (second series), stronger effect = lower value 1.01 | locus YEL061C, strain CIN8, stronger effect = lower value 0.996 | locus YER015W, strain faa2, stronger effect = lower value 1 | locus YER016W, strain bim1, stronger effect = lower value 1.01 | locus YER110C, stronger effect = lower value 0.97 | locus YER111C, strain swi4, stronger effect = lower value 1 | locus YER155C, strain BEM2 (second series), stronger effect = lower value 1.01 | locus YER155C, strain BEM2, stronger effect = lower value 0.996 | locus YER167W, strain BCK2, stronger effect = lower value 0.982 | locus YFR010W, strain ubp6, stronger effect = lower value 1.01 | locus YGL078C, strain dbp3, stronger effect = lower value 0.979 | locus YGL086W, strain mad1, stronger effect = lower value 0.983 | locus YGL167C, strain pmr1, stronger effect = lower value 1.01 | locus YGL173C, strain kem1, stronger effect = lower value 1.01 | locus YGL227W, strain vid30, stronger effect = lower value 1 | locus YGL240W, strain doc1, stronger effect = lower value 0.988 | locus YGL248W, strain PDE1, stronger effect = lower value 0.994 | locus YGL253W, strain hxk2, stronger effect = lower value 1.01 | locus YGR078C, strain PAC10, stronger effect = lower value 0.995 | locus YGR135W, strain pre9, stronger effect = lower value 1.02 | locus YGR229C, strain SMI1, stronger effect = lower value 1.01 | locus YGR252W, strain gcn5, stronger effect = lower value 1.01 | locus YHR013C, strain ard1, stronger effect = lower value 0.984 | locus YHR027C, strain rpn1, stronger effect = lower value 1.01 | locus YHR030C, strain SLT2, stronger effect = lower value 0.984 and 0.995 | locus YHR079C, strain IRE1 (second series), stronger effect = lower value 0.989 | locus YHR079C, strain IRE1, stronger effect = lower value 0.992 | locus YHR094C, strain hxt1, stronger effect = lower value 0.982 | locus YHR129C, strain ARP1, stronger effect = lower value 0.994 | locus YHR142W, strain chs7, stronger effect = lower value 1.02 | locus YHR200W, strain rpn10, stronger effect = lower value 0.981 | locus YIL066C, strain RNR3, stronger effect = lower value 0.98 | locus YIL073C, strain SPO22, stronger effect = lower value 0.894 | locus YIL125W, strain kgd1, stronger effect = lower value 0.975 | locus YIR030C, strain dcg1, stronger effect = lower value 0.992 | locus YJL092W, strain hpr5, stronger effect = lower value 1.01 | locus YJL095W, strain BCK1 (second series), stronger effect = lower value 1 | locus YJL095W, strain BCK1, stronger effect = lower value 1.01 and 0.998 | locus YJL115W, strain asf1, stronger effect = lower value 1 | locus YJL129C, strain trk1, stronger effect = lower value 1.01 | locus YJL134W, strain LCB3, stronger effect = lower value 0.988 | locus YJL154C, strain vps35, stronger effect = lower value 1 | locus YJL164C, strain tpk1, stronger effect = lower value 0.998 | locus YJL166W, strain qcr8, stronger effect = lower value 1.01 | locus YJL168C, strain set2, stronger effect = lower value 0.982 | locus YJL187C, strain SWE1 (second series), stronger effect = lower value 0.982 | locus YJL187C, strain SWE1, stronger effect = lower value 1 | locus YJR043C, strain POL32, stronger effect = lower value 0.983 | locus YJR066W, strain TOR1, stronger effect = lower value 0.906
